# Assay results: PubChem BioAssay (NCI)
# The panel holds about 83,000 compounds, 20% with a hit somewhere; the sample as a whole holds those more often.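 Activity criterion: percent growth below 10, measured after cells in 96-well plates were exposed to a single compound concentration for 48 hours.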 Unmarked numbers belong to inactive results. Activity calls are given as the source filed them.
# System: SK-MEL-2 melanoma
# Assay: NCI-60 one-dose screen, 48 h (100 = growth as untreated, 0 = no growth, -100 = all killed)
# Settings: 10 µM unless noted
row,SMILES,growth
1,NC1=NC(=O)NC1(c1ccccc1)c1ccccc1,68.2%
2,N#C/C(C(=O)c1ccccc1)=C1/C(=O)Nc2ccccc21,106%
3,CN(Cc1cccc(C(F)(F)F)c1)C(=O)[C@@H](CC(=O)N1CCC(N2CCCCC2)CC1)N1C(=O)[C@@H](N2C(=O)OC[C@@H]2c2ccccc2)[C@H]1/C=C/c1ccccc1,100%
4,CCOc1ccc(S(=O)(=O)Nc2ccc3c(c2)N(S(=O)(=O)CC)CCC3)cc1,111%
5,CCOC(=O)C(=Cc1ccccc1[N+](=O)[O-])C(=O)OCC,12%
6,COc1cc(/C=C/C(=O)/C=C/c2ccc(-n3ccnc3C)cc2)ccc1O,100%
7,CCOC(=O)CC(c1ccccc1)C(C#N)c1ccccc1 (stereo unspecified),106%
8,Cc1ccc(C2=C/C(=C/c3ccc(Br)cc3)C(=O)N2CCc2ccc(S(N)(=O)=O)cc2)cc1,98.6%
9,Cc1ccc(NC(=O)N[C@@H](Cc2cc(F)cc(F)c2)C(=O)N[C@@H]2C(=O)N3CCC[C@H]3C(=O)N3CCCC[C@H]3C(=O)N[C@@H](C)C(=O)N3C[C@H](C)C[C@H]3C(=O)O[C@H]2C)cc1,35.2%
10,C=C(C)[C@@H]1CC[C@]2(C)[C@H](CC[C@@H]3[C@@H]([C@@](C)(O)CCC=C(C)C)CC[C@]32C)[C@@]1(C)CCC(=O)O,-41.6% [100 µM] (active)
11,C=CCCCCCCCCC(=O)OC(C)C,101%
12,O=C1Nc2ccccc2/C1=C/C(=O)c1ccc(N2CCCCC2)cc1,113%
13,O=C(N=c1n(-c2ccccc2)nc2n1CCN2C1=NCCN1C(=O)c1ccc(Cl)cc1)c1ccc(Cl)cc1,83.3%
14,CC1=CC[C@@H]2C(C)(C)[C@@H](O)CC[C@@]2(C)[C@@H]1COc1ccc2ccc(=O)oc2c1,68.1%
15,CSc1nc2sc3cc(Cl)c(Cl)cc3n2c(=N)c1C#N,102%
16,COc1ccc(C(=O)CCC(=O)O)cc1,102%
17,O=C(CCNCc1ccccc1)c1ccccc1,108%
18,NC(=O)CC1C=CCC1 (stereo unspecified),105%
19,CCNc1cc2c(cc1Br)-c1ccccc1C2=O,98%

row,SMILES,growth
1,O=C(O)c1cn(C2CC2)c2cc(N3CCN(Cc4c(O)ccc5ccccc45)CC3)c(F)cc2c1=O,73.8%
2,CCOC(=O)COc1ccc2c(c1)O/C(=C\c1ccc(O)cc1)C2=O,116%
3,Nc1cc(NN=C(c2ccc(O)cc2)c2ccc(O)cc2)c([N+](=O)[O-])cc1[N+](=O)[O-],-93.6% (active)
4,CCCCCCNC(=O)Nc1ncnc2c1ncn2-c1ccccc1,91.3%
5,C[C@]12CCc3c(ccc4cc(O)ccc34)[C@@H]1CC[C@H]2O,101%
6,Nc1nc(Nc2ccccc2)c2ncn(Cc3ccc4c(c3)OCO4)c2n1,12.2%
7,COc1ccc(OC)c(NC=O)c1,116%
8,Fc1cc2[nH]ncc2c2c3c(c(-c4cn[nH]c4)nc12)CCCC3,-30.7% (active)
9,CCN(CC)CCCCCCNc1cccc2cc(Br)cnc12,21.7%
10,O=C(CSc1nc2ccc([N+](=O)[O-])cc2[nH]1)Nc1cccc(Cl)c1,7.44% (active)
11,CCN(CC)CCCOc1ccc2c(c1)O/C(=C\c1cccc(OC)c1)C2=O,118%
12,CC1(C)C(=O)/C(=C\c2ccco2)C[C@]2(C)[C@H]3CC=C4[C@@H]5C[C@](C)(C(=O)O)CC[C@]5(C)CC[C@@]4(C)[C@]3(C)CC[C@@H]12,-57.5% [100 µM] (active)
13,C=C(C)[C@@H]1CC[C@]2(C(=O)NCCCCCCN(CCCN)CCCN)CC[C@]3(C)[C@H](CC[C@@H]4[C@@]5(C)CC[C@H](OCCCN)C(C)(C)[C@@H]5CC[C@]43C)[C@@H]12,122% [100 µM]
14,C=C(C)[C@@H]1CC[C@]2(COC(=O)c3ccccc3C(=O)O)CC[C@]3(C)[C@H](CC[C@@H]4[C@@]5(C)CC[C@H](OC(=O)c6ccccc6C(=O)O)C(C)(C)[C@@H]5CC[C@]43C)[C@@H]12,23.8% [100 µM]
15,COc1ccc2c(c1)c(-c1noc(-c3cn(C)c4ncc(F)cc34)n1)cn2C,94%
16,c1ccc(-c2nnc(-c3c[nH]c4ncccc34)s2)cc1,103%
17,O=C1COCCN1c1ccc(NCc2cn(Cc3ccc(F)cc3)c3ccccc23)cc1,56.7%
18,CC(=O)Nc1ccc2nc3ccc(NC(C)=O)cc3[n+](-c3ccccc3)c2c1,106%
19,CCCCNC(=O)NS(=O)(=O)Cc1ccccc1,119%

# System: EKVX NSCLC
# Assay: as above
# Settings: 10 µM unless noted
row,SMILES,growth
1,NC1=NC(=O)NC1(c1ccccc1)c1ccccc1,111%
2,N#C/C(C(=O)c1ccccc1)=C1/C(=O)Nc2ccccc21,99.4%
3,CN(Cc1cccc(C(F)(F)F)c1)C(=O)[C@@H](CC(=O)N1CCC(N2CCCCC2)CC1)N1C(=O)[C@@H](N2C(=O)OC[C@@H]2c2ccccc2)[C@H]1/C=C/c1ccccc1,89.9%
4,CCOc1ccc(S(=O)(=O)Nc2ccc3c(c2)N(S(=O)(=O)CC)CCC3)cc1,96.1%
5,CCOC(=O)C(=Cc1ccccc1[N+](=O)[O-])C(=O)OCC,68.6%
6,COc1cc(/C=C/C(=O)/C=C/c2ccc(-n3ccnc3C)cc2)ccc1O,102%
7,CCOC(=O)CC(c1ccccc1)C(C#N)c1ccccc1 (stereo unspecified),87.5%
8,Cc1ccc(C2=C/C(=C/c3ccc(Br)cc3)C(=O)N2CCc2ccc(S(N)(=O)=O)cc2)cc1,92.8%
9,Cc1ccc(NC(=O)N[C@@H](Cc2cc(F)cc(F)c2)C(=O)N[C@@H]2C(=O)N3CCC[C@H]3C(=O)N3CCCC[C@H]3C(=O)N[C@@H](C)C(=O)N3C[C@H](C)C[C@H]3C(=O)O[C@H]2C)cc1,28.2%
10,C=C(C)[C@@H]1CC[C@]2(C)[C@H](CC[C@@H]3[C@@H]([C@@](C)(O)CCC=C(C)C)CC[C@]32C)[C@@]1(C)CCC(=O)O,8.69% [100 µM] (active)
11,C=CCCCCCCCCC(=O)OC(C)C,101%
12,O=C1Nc2ccccc2/C1=C/C(=O)c1ccc(N2CCCCC2)cc1,106%
13,O=C(N=c1n(-c2ccccc2)nc2n1CCN2C1=NCCN1C(=O)c1ccc(Cl)cc1)c1ccc(Cl)cc1,77.1%
14,CC1=CC[C@@H]2C(C)(C)[C@@H](O)CC[C@@]2(C)[C@@H]1COc1ccc2ccc(=O)oc2c1,72.4%
15,CSc1nc2sc3cc(Cl)c(Cl)cc3n2c(=N)c1C#N,80.1%
16,COc1ccc(C(=O)CCC(=O)O)cc1,78.7%
17,O=C(CCNCc1ccccc1)c1ccccc1,104%
18,NC(=O)CC1C=CCC1 (stereo unspecified),105%
19,CCNc1cc2c(cc1Br)-c1ccccc1C2=O,71.5%

row,SMILES,growth
1,O=C(O)c1cn(C2CC2)c2cc(N3CCN(Cc4c(O)ccc5ccccc45)CC3)c(F)cc2c1=O,60.4%
2,CCOC(=O)COc1ccc2c(c1)O/C(=C\c1ccc(O)cc1)C2=O,104%
3,Nc1cc(NN=C(c2ccc(O)cc2)c2ccc(O)cc2)c([N+](=O)[O-])cc1[N+](=O)[O-],97%
4,CCCCCCNC(=O)Nc1ncnc2c1ncn2-c1ccccc1,92.2%
5,C[C@]12CCc3c(ccc4cc(O)ccc34)[C@@H]1CC[C@H]2O,56.9%
6,Nc1nc(Nc2ccccc2)c2ncn(Cc3ccc4c(c3)OCO4)c2n1,48.7%
7,COc1ccc(OC)c(NC=O)c1,101%
8,Fc1cc2[nH]ncc2c2c3c(c(-c4cn[nH]c4)nc12)CCCC3,13.1%
9,CCN(CC)CCCCCCNc1cccc2cc(Br)cnc12,93.1%
10,O=C(CSc1nc2ccc([N+](=O)[O-])cc2[nH]1)Nc1cccc(Cl)c1,16.7%
11,CCN(CC)CCCOc1ccc2c(c1)O/C(=C\c1cccc(OC)c1)C2=O,97.4%
12,CC1(C)C(=O)/C(=C\c2ccco2)C[C@]2(C)[C@H]3CC=C4[C@@H]5C[C@](C)(C(=O)O)CC[C@]5(C)CC[C@@]4(C)[C@]3(C)CC[C@@H]12,-71.4% [100 µM] (active)
13,C=C(C)[C@@H]1CC[C@]2(C(=O)NCCCCCCN(CCCN)CCCN)CC[C@]3(C)[C@H](CC[C@@H]4[C@@]5(C)CC[C@H](OCCCN)C(C)(C)[C@@H]5CC[C@]43C)[C@@H]12,141% [100 µM]
14,C=C(C)[C@@H]1CC[C@]2(COC(=O)c3ccccc3C(=O)O)CC[C@]3(C)[C@H](CC[C@@H]4[C@@]5(C)CC[C@H](OC(=O)c6ccccc6C(=O)O)C(C)(C)[C@@H]5CC[C@]43C)[C@@H]12,39.5% [100 µM]
15,COc1ccc2c(c1)c(-c1noc(-c3cn(C)c4ncc(F)cc34)n1)cn2C,65%
16,c1ccc(-c2nnc(-c3c[nH]c4ncccc34)s2)cc1,37.2%
17,O=C1COCCN1c1ccc(NCc2cn(Cc3ccc(F)cc3)c3ccccc23)cc1,91%
18,CC(=O)Nc1ccc2nc3ccc(NC(C)=O)cc3[n+](-c3ccccc3)c2c1,118%
19,CCCCNC(=O)NS(=O)(=O)Cc1ccccc1,122%
